These results are taken from PubChem BioAssay (Tox21).

For experiment [1], the target named is Progesterone receptor (Homo sapiens) (UniProt P06401). The experiment can be described thus: qHTS assay to identify small molecule agonists of the progesterone receptor (PR) signaling pathway (AID 1346784; calls by dose curve; further: nearly all actives have a fitted effect of over 30% in size). A digest of the protocol: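 Agonist qHTS: compounds pinned onto 3,000 PR-UAS-bla HEK 293T cells per well in charcoal-stripped serum medium, 16hr at 37C, then beta-lactamase activity measured by LiveBLAzer FRET fluorescence after 2 hours at room temperature.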
Sequence of Progesterone receptor (Homo sapiens) (P06401 whole entry, looked up): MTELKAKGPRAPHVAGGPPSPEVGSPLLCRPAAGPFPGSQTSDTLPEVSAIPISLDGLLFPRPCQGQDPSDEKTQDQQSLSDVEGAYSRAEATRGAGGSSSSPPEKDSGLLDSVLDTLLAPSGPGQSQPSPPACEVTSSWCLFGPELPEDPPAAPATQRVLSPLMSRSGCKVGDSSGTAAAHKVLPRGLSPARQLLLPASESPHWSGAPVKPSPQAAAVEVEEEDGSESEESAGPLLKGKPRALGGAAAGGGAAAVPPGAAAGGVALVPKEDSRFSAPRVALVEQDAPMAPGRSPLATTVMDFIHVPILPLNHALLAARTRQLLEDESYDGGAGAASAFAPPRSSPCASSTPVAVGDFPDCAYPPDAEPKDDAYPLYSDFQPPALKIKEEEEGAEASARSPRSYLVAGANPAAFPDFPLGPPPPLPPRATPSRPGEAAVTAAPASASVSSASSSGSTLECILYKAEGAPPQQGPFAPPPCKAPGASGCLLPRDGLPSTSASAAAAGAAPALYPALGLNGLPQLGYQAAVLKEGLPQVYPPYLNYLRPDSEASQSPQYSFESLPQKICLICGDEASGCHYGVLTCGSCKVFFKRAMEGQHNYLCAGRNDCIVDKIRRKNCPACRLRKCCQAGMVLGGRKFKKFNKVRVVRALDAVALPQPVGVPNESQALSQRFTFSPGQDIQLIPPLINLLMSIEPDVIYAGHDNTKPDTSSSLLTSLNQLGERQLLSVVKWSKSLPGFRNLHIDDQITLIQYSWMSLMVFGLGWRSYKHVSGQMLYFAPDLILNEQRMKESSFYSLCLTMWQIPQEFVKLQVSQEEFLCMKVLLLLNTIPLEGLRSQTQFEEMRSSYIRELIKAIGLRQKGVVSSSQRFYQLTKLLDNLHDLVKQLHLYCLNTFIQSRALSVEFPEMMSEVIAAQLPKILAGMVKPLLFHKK
A general note: qHTS replaces the single test concentration by a dilution series.

Experiment [2] has the same target. The experiment can be described thus: qHTS assay to identify small molecule antagonists of the progesterone receptor (PR) signaling pathway (AID 1346795; active means well fitted inhibition curve with a large enough effect in the signal ratio in the repeat runs, not every such curve was filed as active; the % refers to the signal ratio). The procedure, abridged:
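Antagonist mode with agonist R5020 at 1 nM final and 16 hr incubation at 37C. Reporter was beta-lactamase driven by UAS in HEK293T (PR-UAS-bla), 2% charcoal-stripped serum; signal from LiveBLAzer FRET substrate, 2 hr at room temperature.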

Experiment [3] is described as follows: qHTS assay to identify small molecule antagonists of the progesterone receptor (PR) signaling pathway - cell viability counter screen (AID 1346798). Further: series mostly up to about 92 µM; nearly all actives have a fitted effect of over 50% in size. The procedure, abridged:
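Cytotoxicity read as CellTiter-Glo luminescence (30 min, room temperature) in the same wells as the beta-lactamase readout. HEK293T PR-UAS-bla cells in charcoal-stripped 2% FBS received compound and R5020, then 16 h at 37C, 5% CO2.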

Experiment [4] can be described thus: qHTS assay to identify small molecule agonists of the progesterone receptor (PR) signaling pathway - cell viability counter screen (AID 1346799; calls by dose curve; further: nearly all actives have a fitted effect of over 45% in size). The procedure, abridged: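 Cytotoxicity measured by CellTiter-Glo luminescence (30 min, RT) in the same wells as the PR beta-lactamase agonist read. Those HEK293T cells had 16 h compound treatment at 37 C in 2% charcoal-stripped FBS medium.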

A short description of experiment [5]: qHTS assay to identify small molecule antagonists of the TGF-beta/Smad signaling pathway - cell viability counter screen (AID 1346824). Further: nearly all actives have a fitted effect of over 50% in size. The procedure, abridged: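 SBE-bla HEK 293T cells, incubated overnight, then compound plus 0.25 ng/mL TGF-beta1 (stock added) for 5 hr at 37 C. Viability was read in the same wells by CellTiter-Glo luminescence after 30 min at room temperature.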

Experiment [6] in a line: qHTS assay to identify small molecule agonists of the TGF-beta/Smad signaling pathway - cell viability counter screen (AID 1346829). Further: nearly all actives have a fitted effect of over 45% in size. Further: potency means the concentration at half of the fitted maximal effect. A digest of the protocol:
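After overnight seating at 37 C and 5% CO2, reporter cells got compounds for 5 hr and FRET substrate for 2 hr; cell viability then came from CellTiter-Glo luminescence.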

The nature of experiment [7]: qHTS assay to identify small molecule agonists of the TGF-beta/Smad signaling pathway (AID 1346859; active means well fitted activation curve with a large enough effect in the signal ratio in the repeat runs, not every such curve was filed as active; the % refers to the signal ratio; further: series mostly up to about 77 µM). A digest of the protocol:
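Fluorescence (ex 405 nm; em 460 and 530 nm) was read 2 h after LiveBLAzer FRET substrate at RT. The preceding compound treatment of overnight-plated SBE-bla HEK293T cells lasted 5 h at 37 C.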

A short description of experiment [8]: Human pregnane X receptor (PXR) small molecule agonists, qHTS cell viability counter screen (AID 1346977). Further: nearly all actives have a fitted effect of over 50% in size. Further: potency means the concentration at half of the fitted maximal effect. The procedure, abridged: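 Same-well viability read: CellTiter-Fluor added after 23 hr compound exposure, fluorescence measured 1 hr later. Cells were PXR-Luc HepG2 seeded at 2,000/well in 5% charcoal-stripped FBS medium, rested 5 hr before dosing at 37 C.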

Experiment [9] in a line: Caspase-3/7 induction in HepG2 cells by small molecules, qHTS assay (AID 1346978). Further: nearly all actives have a fitted effect of over 15% in size. A digest of the protocol: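 Wild-type HepG2 cells, 2,000/well, settled 5 hr at 37 C and 5% CO2, then compound-treated for 17 hr; caspase-3/7 activity read by luminescent Caspase-Glo 3/7 after 30 min at room temperature.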
A short description of experiment [10]: Caspase-3/7 induction in CHO-K1 cells by small molecules, qHTS assay (AID 1346980). Further: nearly all actives have a fitted effect of over 15% in size. Further: potency means the concentration at half of the fitted maximal effect. A digest of the protocol: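 Wild-type CHO-K1 cells exposed to compounds for 17hr at 37 C, 5% CO2. Caspase-3/7 activity then measured by Caspase-Glo 3/7 luminescence after 30min at room temperature.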
A short description of experiment [11]: Caspase-3/7 induction in HepG2 cells by small molecules, qHTS cell viability counter screen (AID 1346981). Further: nearly all actives have a fitted effect of over 30% in size. Further: potency means the concentration at half of the fitted maximal effect. The procedure, abridged: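 Multiplexed with the caspase-3/7 assay: HepG2 cells, 16 hr compound treatment, CellTiter-Fluor viability detection by fluorescence.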
For experiment [12], the target named is Nuclear receptor subfamily 1 group I member 2 (Homo sapiens) (UniProt O75469). The experiment can be described thus: Human pregnane X receptor (PXR) small molecule agonists, qHTS assay (AID 1346982). Further: nearly all actives have a fitted effect of over 35% in size. Further: potency means the concentration at half of the fitted maximal effect. A digest of the protocol: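 We seeded PXR-Luc HepG2 cells in assay medium containing 5% charcoal-stripped FBS, added compounds 5 hr later, incubated 24 hr, and read luminescence with ONE-Glo reagent.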
Sequence of Nuclear receptor subfamily 1 group I member 2 (Homo sapiens) (O75469 whole entry, looked up): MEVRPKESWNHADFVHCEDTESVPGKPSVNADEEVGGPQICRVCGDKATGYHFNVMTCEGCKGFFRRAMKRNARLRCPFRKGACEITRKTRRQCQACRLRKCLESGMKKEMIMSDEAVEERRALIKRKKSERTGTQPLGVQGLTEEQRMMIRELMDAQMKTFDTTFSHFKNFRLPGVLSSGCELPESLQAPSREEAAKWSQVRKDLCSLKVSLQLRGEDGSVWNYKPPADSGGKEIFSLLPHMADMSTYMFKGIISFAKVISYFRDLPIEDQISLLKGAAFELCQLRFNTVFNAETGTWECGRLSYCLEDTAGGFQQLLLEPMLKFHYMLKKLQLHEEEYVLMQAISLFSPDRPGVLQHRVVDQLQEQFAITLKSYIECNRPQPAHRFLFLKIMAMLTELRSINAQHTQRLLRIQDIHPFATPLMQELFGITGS

In experiment [13] the target is Cytochrome P450 2D6 (Homo sapiens) (UniProt P10635). The experiment in a line: Cytochrome P450 Family 2 Subfamily D Member 6 (CYP2D6) small molecule antagonists: luciferase reporter qHTS assay (AID 1671196). Further: nearly all actives have a fitted effect of over 50% in size. Further: potency means the concentration at half of the fitted maximal effect. A digest of the protocol: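 Luminescence (RLU), read 20 min after detection reagent, indicated CYP2D6 conversion of proluciferin to luciferin during a 1 h NADPH-dependent reaction at room temperature.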
Sequence of Cytochrome P450 2D6 (Homo sapiens) (P10635 whole entry, looked up): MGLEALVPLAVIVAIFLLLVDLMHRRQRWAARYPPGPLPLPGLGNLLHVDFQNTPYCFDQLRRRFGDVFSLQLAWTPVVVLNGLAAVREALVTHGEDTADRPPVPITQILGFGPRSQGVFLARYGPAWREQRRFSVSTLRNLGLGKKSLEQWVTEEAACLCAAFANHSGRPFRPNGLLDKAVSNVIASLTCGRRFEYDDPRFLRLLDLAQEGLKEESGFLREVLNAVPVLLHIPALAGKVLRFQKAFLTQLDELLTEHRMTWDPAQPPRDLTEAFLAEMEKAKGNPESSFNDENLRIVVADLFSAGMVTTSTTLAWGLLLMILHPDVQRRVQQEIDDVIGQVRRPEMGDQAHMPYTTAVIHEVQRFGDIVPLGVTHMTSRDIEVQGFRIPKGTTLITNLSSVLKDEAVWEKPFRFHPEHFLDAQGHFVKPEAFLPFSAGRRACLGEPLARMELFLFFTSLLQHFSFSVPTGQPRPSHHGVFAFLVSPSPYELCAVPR
Background: Reporter assays use an easily measured gene product as a stand-in for the process of interest.

Experiment [14] can be described thus: Caspase-3/7 induction in CHO-K1 cells by small molecules, qHTS cell viability counter screen (AID 1346979). Further: nearly all actives have a fitted effect of over 35% in size. Further: potency means the concentration at half of the fitted maximal effect. The procedure, abridged:
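Cytotoxicity counter screen: CellTiter-Fluor added to compound-treated wild-type CHO-K1 cells at 16 h (37C, 5% CO2), fluorescence measured 1 h later; same wells as caspase-3/7 measurement.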

Experiment [15] has as its target Cytochrome P450 2C19 (Homo sapiens) (UniProt P33261). The experiment in a line: Cytochrome P450 Family 2 Subfamily C Member 19 (CYP2C19) small molecule antagonists: luciferase reporter qHTS assay (AID 1671197). Further: nearly all actives have a fitted effect of over 65% in size. Further: potency means the concentration at half of the fitted maximal effect. The procedure, abridged:
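Inhibition of CYP2C19 was scored from loss of luminescence in a P450-Glo proluciferin substrate assay, NADPH-started and run 1 h at 37C, with ketoconazole as positive control.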

The target in experiment [16] is Nuclear receptor subfamily 1 group I member 2 (Rattus norvegicus) (UniProt Q9R1A7). The experiment can be described thus: Rat pregnane X receptor (rPXR) activation by small molecules, qHTS assay (AID 1346983). Further: nearly all actives have a fitted effect of over 20% in size. The following applies: rPXR luciferase reporter cells, One-Glo luminescence, 24 h; stronger effect = higher value. The procedure, abridged:
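Cell-based rPXR activation assay: rPXR cells, 2,000 per well, rested 5hr at 37 C, then exposed to compounds in DMSO for 24 hr at 37 C. Luciferase activity read by One-Glo luminescence after 30 min at room temperature.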

Experiment [17] has as its target Nuclear receptor subfamily 1 group I member 2 (Homo sapiens) (UniProt O75469). The experiment can be described thus: CYP3A4 induction through human pregnane X receptor (PXR) by small molecules, qHTS assay (AID 1346984). Further: nearly all actives have a fitted effect of over 40% in size. A digest of the protocol: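 qHTS, concentration-response format: HepG2 DPX-2 line, PXR/CYP3A4-luc. Exposure 24 h, 37C. Substrate Luciferin-IPA 3uM final, 3 h. Detection One-Glo, 30 min RT.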

The target is the same in experiment [18]. The experiment in a line: Human pregnane X receptor (PXR) activation by small molecules, qHTS assay (AID 1346985). Further: nearly all actives have a fitted effect of over 40% in size. The procedure, abridged: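 DPX-2 cells (HepG2 co-transfected with a PXR response element and a CYP3A4-promoter luciferase construct) were seeded at 2,000 per well, rested 5 hr at 37C, then exposed to DMSO-dissolved compounds for 24 hr. Activation was read as luciferase luminescence.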

Experiment [19] deals with Thyrotropin-releasing hormone receptor (Homo sapiens) (UniProt P34981). The experiment can be described thus: qHTS assay to identify small molecule antagonists of the thyrotropin-releasing hormone receptor (TRHR) signaling pathway (AID 1346877; active means well fitted inhibition curve with a large enough effect in the repeat runs, not every such curve was filed as active; further: series mostly up to about 51 µM). The procedure, abridged:
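Screening used HEK293 cells engineered with TRHR, with a brief 5 min room-temperature compound exposure preceding addition of TRH to 1 nM. The read-out was kinetic calcium-dye fluorescence, concentration-response from 15 doses in triplicate.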

For experiment [20] the target is unchanged. The experiment in a line: qHTS assay to identify small molecule agonists of the thyrotropin-releasing hormone receptor (TRHR) signaling pathway (AID 1346891; calls by dose curve; further: series mostly up to about 58 µM). The procedure, abridged:
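Agonist-mode intracellular calcium readout: kinetic fluorescence over 3 min at 1 s intervals after compound addition to TRHR-HEK293 cells (18 h seeded, 2 h dye-loaded at 37 C). Fifteen concentrations, triplicates.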

Each structure is given as a SMILES string. Several values for one entry are separate records, joined by “and”; a condition that tells them apart may be missing. Identical values can stand only once. Results filed as inconclusive are left out. Some structures have more than one record in an assay (separate samples or runs), and their calls can disagree. Activity calls are given as the source filed them. Unless noted, the call rests on the fitted dose curve; in most records, active means well fitted curve in the direction sought with a large enough effect in the repeat runs; inconclusive means weak or mixed curves; inactive means no such curve, though single readings can be large; an effect the other way counts as inactive or inconclusive.
On the % scale 0 is the no-effect control and ±100 the full control effect.

Sequence of Thyrotropin-releasing hormone receptor (Homo sapiens) (P34981 whole entry, looked up): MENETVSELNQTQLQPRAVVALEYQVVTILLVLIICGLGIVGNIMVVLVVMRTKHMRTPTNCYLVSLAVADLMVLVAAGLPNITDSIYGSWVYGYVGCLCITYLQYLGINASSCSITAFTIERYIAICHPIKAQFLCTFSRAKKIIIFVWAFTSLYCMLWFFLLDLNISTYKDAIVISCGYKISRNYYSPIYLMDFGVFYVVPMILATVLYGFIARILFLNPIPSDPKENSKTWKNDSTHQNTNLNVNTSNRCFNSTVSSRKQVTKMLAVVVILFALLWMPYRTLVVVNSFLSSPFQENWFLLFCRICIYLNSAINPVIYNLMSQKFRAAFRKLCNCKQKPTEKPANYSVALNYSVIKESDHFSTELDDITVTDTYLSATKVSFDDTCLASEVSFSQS
Sequence of Cytochrome P450 2C19 (Homo sapiens) (P33261 whole entry, looked up): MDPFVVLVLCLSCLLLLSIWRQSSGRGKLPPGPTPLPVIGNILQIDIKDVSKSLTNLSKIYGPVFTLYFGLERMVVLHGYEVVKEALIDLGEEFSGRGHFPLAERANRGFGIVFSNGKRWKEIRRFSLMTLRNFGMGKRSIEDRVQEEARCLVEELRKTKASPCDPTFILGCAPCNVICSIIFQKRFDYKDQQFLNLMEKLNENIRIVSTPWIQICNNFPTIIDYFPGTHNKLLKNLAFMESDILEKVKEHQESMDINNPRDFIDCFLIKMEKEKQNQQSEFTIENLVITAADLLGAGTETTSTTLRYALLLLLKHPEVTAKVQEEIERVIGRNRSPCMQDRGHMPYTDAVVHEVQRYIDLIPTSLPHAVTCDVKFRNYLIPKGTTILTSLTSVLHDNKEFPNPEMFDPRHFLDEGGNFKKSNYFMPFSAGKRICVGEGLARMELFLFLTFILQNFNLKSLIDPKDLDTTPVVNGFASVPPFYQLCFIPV
Sequence of Nuclear receptor subfamily 1 group I member 2 (Rattus norvegicus) (Q9R1A7 whole entry, looked up): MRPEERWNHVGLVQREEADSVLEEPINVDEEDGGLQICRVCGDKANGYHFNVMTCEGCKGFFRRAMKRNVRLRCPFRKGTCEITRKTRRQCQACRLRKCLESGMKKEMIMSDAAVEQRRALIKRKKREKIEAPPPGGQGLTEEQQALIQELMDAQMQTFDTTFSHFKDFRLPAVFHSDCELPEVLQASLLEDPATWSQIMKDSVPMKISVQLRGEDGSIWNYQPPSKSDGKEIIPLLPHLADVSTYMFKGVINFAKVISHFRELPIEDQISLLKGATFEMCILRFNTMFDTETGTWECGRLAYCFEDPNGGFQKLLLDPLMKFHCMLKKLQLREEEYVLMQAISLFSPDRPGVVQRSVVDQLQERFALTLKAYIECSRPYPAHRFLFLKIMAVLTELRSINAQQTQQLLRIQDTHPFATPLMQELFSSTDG

As to `CC(O)CNCC(C)O` (stereo not given), the Potency entry in [1], in [2], in [3], in experiment [4], in [5] and in experiment [6] was “inactive” each time. The Potency result in experiment [7], in [8], in experiment [9], in experiment [10], in experiment [11] and in experiment [13] was “inactive” throughout. Moreover, the Potency in experiment [12] is 61.5 µM (active) and inactive.

Take `CCCCCCCCO`: the Potency entry in [1], in [2], in experiment [3], in experiment [4], in experiment [5] and in experiment [6] was “inactive” each time. Moreover, the Potency entry in experiment [7], in experiment [8], in [9], in experiment [14], in [10] and in experiment [11] was “inactive” throughout. The Potency entry in experiment [12], in experiment [13] and in experiment [15] was “inactive” throughout.

Regarding `Cc1nnc(NS(=O)(=O)c2ccc(N)cc2)s1`, the Potency entry in experiment [1], in experiment [2], in experiment [3], in experiment [4], in [5] and in experiment [6] was “inactive” in each case. Moreover, the Potency result in experiment [7], in experiment [8], in experiment [9], in experiment [10], in experiment [11] and in experiment [12] was “inactive” each time. For the same compound, the Potency result in experiment [13] is “inactive”. Also, the Potency in [15] is 39.8 µM (active).

Regarding `CN1Cc2c(N)cccc2C(c2ccccc2)C1` (stereo not given), the Potency entry in experiment [1], in experiment [2], in [3], in experiment [5], in experiment [6] and in [7] was “inactive” each time. The Potency entry in experiment [8], in experiment [9], in [10], in experiment [11], in [12] and in experiment [17] was “inactive” each time. For the same compound, the max activation in experiment [16] is -2.53% (inactive). In addition, in experiment [18], the compound was classed as inactive. Besides, the Potency in [13] was 5.03 µM (active) and 12.3 µM (active).

For `CO[Si](CCCNCCN)(OC)OC`, the Potency entry in experiment [1], in experiment [2], in experiment [3], in experiment [4], in experiment [7] and in experiment [19] was “inactive” in each case. Moreover, the Potency result in [9] and in experiment [13] was “inactive” in each case. The Potency in [6] was 31.4 µM (active) and inactive; in experiment [8], 31.6 µM (active) and inactive; in experiment [14] it was 5.53 µM (active) and inactive; in experiment [10] it was 27.7 µM (active) and inactive; in [11] it was 62 µM (active) and inactive; in experiment [12], 13.9 µM (active) and inactive. In addition, the outcome in experiment [20] was inactive.

On to `O=c1n(CCCN2CCN(c3cccc(Cl)c3)CC2)nc2ccccn12`, for which the Potency result in experiment [1], in [2], in experiment [3], in experiment [4], in [5] and in [6] was “inactive” each time. Also, the Potency entry in experiment [7], in experiment [8], in experiment [9], in experiment [14], in experiment [10] and in experiment [11] was “inactive” each time. The max activation in [16] is -1.08% (inactive).
